The campaign covered roughly 5,500 compounds. About 2,000 (36%) were called active. Another 18% or so got no clear call; they are omitted. Cut-off read from the data, not from the text of the source: active = normalized growth mostly below about 0.91 (no sharp cut-off); inconclusive = no clear call, values can overlap the other calls; inactive = mostly above about 0.92. Some of the results follow.
Test: chemical genetic growth profiling, strain panel (AID 1159580);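 note: tested at 20 µM; growth read once vehicle control cultures reached saturation at 30 °C; 1 = growth at the plate median or of vehicle wells; lower values mean less growth of the strain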
Details: growth OD
[1] = S. cerevisiae deletion strains, locus YAL013W, strain DEP1, hits give low values
[2] = S. cerevisiae deletion strains, locus YBR229C, strain ROT2, hits give low values
[3] = S. cerevisiae deletion strains, locus YDL101C, strain DUN1, hits give low values
[4] = S. cerevisiae deletion strains, locus YDR150W, strain NUM1, hits give low values
[5] = S. cerevisiae deletion strains, locus YEL061C, strain CIN8, hits give low values
[6] = S. cerevisiae deletion strains, locus YGR078C, strain PAC10, hits give low values
[7] = S. cerevisiae deletion strains, locus YHR030C, strain SLT2, hits give low values
[8] = S. cerevisiae deletion strains, locus YHR087W, strain rtc3, hits give low values
[9] = S. cerevisiae deletion strains, locus YJR043C, strain POL32, hits give low values
[10] = S. cerevisiae deletion strains, locus YJR075W, strain HOC1, hits give low values
[11] = S. cerevisiae deletion strains, locus YLR039C, strain RIC1, hits give low values
[12] = S. cerevisiae deletion strains, locus YLR058C, strain SHM2 (second series), hits give low values
[13] = S. cerevisiae deletion strains, locus YLR085C, strain ARP6, hits give low values
[14] = S. cerevisiae deletion strains, locus YLR262C, strain YPT6, hits give low values
[15] = S. cerevisiae deletion strains, locus YML094W, strain GIM5, hits give low values
[16] = S. cerevisiae deletion strains, locus YMR219W, strain ESC1, hits give low values
[17] = S. cerevisiae deletion strains, locus YMR263W, strain SAP30, hits give low values
[18] = S. cerevisiae deletion strains, locus YNL153C, strain GIM3, hits give low values
[19] = S. cerevisiae deletion strains, locus YNL298W, strain CLA4 (second series), hits give low values
[20] = S. cerevisiae deletion strains, locus YNL322C, strain KRE1, hits give low values
[21] = S. cerevisiae deletion strains, locus YNR030W, strain Alg12, hits give low values
[22] = S. cerevisiae deletion strains, locus YPL055C, strain LGE1, hits give low values
[23] = S. cerevisiae deletion strains, locus YPL241C, strain CIN2, hits give low values
[24] = S. cerevisiae deletion strains, locus YPR135W, strain CTF4, hits give low values

Measured: normalized growth

O=C(O)c1ccccc1Sc1c(C(=O)O)cc([N+](=O)[O-])cc1[N+](=O)[O-]
inactive: [1] 1.01 | [2] 1.01 | [3] 1.02 | S. cerevisiae deletion strains, locus YDL134C, strain PPH21, hits give low values 0.976 | [4] 0.988 | [5] 0.994 | [6] 1.01 | [7] 1.01 | [8] 0.993 | [9] 1 | [10] 1 | [11] 1 | [12] 0.994 | [13] 0.989 | [14] 0.984 | [15] 1.08 | [16] 1.01 | [17] 0.994 | [18] 1.03 | [19] 0.964 | [20] 1.02 | [21] 1.01 | [22] 1.02 | [23] 1.08 | [24] 1.09

O=[N+]([O-])c1cc(Cl)c(Sc2ccccc2)cc1Sc1ccccc1
inactive: [1] 0.995 | [2] 0.999 | S. cerevisiae deletion strains, locus YCL061C, strain MRC1, hits give low values 0.974 | [3] 1.01 | [4] 0.983 | [5] 0.998 | [6] 0.999 | [7] 0.922 | [8] 0.998 | S. cerevisiae deletion strains, locus YJL187C, strain SWE1, hits give low values 1.03 | [9] 0.992 | [10] 0.994 | [11] 0.998 | [12] 0.992 | [13] 1.03 | [14] 0.909 | [15] 1.03 | [16] 1.01 | [17] 1.01 | [18] 0.993 | [19] 1.01 | [20] 1.01 | [21] 0.977 | S. cerevisiae deletion strains, locus YOL006C, strain TOP1, hits give low values 0.998 | [22] 1.01 | [23] 1.01 | [24] 0.925 | S. cerevisiae strains, strain wild type, hits give low values 1.01
